Records with an inconclusive call do not appear. Active and inactive are the calls of the source. Unless noted, the call rests on the fitted dose curve; in most records, active means well fitted curve in the direction sought with a large enough effect in the repeat runs; inconclusive means weak or mixed curves; inactive means no such curve, though single readings can be large; an effect the other way counts as inactive or inconclusive.
How the values were obtained:
[1] = A CellTox Green Cytotoxicity Assay to monitor cytotoxicity in HepG2 cells - 8 hour (AID 1224890); further: nearly all actives have a fitted effect of over 45% in size
In short: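 HepG2 cells, 600/well, preincubated 5 h with CellTox Green dye, then exposed to Tox21 compounds in DMSO at 37 C for up to 40 h. Dead-cell DNA fluorescence read at the indicated time point.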

[2] = qHTS assay to identify small molecule antagonists of the estrogen receptor alpha (ER-alpha) signaling pathway using the BG1 cell line in the presence of 0.1 nM 17-beta-estradiol - cell viability counter screen (AID 1259241); further: nearly all actives have a fitted effect of over 40% in size
In short: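 VM7Luc4E2, 4,000 cells/well, phenol red-free medium + 10% charcoal-stripped FBS; 24 hr plating; cpd + 0.1 nM E2 final, 22 hr 37C/5% CO2; CellTiter-Fluor 30 min, fluorescence.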

[3] = qHTS assay to identify small molecule antagonists of the androgen receptor (AR) signaling pathway using the MDA cell line in the presence of 0.5 nM R1881 - cell viability counter screen (AID 1259242); further: nearly all actives have a fitted effect of over 45% in size
In short: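 MDA-kb2 cells (MMTV-luciferase, AR/GR responsive) were treated with compounds plus 0.5 nM R1881 (final) for 16 hr at 37C, 0% CO2. Viability was then read in the same wells as live-cell protease fluorescence (CellTiter-Fluor, 30 min).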

[4] = molecular target: Androgen receptor (Homo sapiens) (UniProt P10275); assay: qHTS assay to identify small molecule antagonists of the androgen receptor (AR) signaling pathway using the MDA cell line in the presence of 0.5 nM R1881 (AID 1259243); further: nearly all actives have a fitted effect of over 50% in size
In short: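 MDA-kb2 cells (MMTV-luciferase, responsive to AR and GR) at 3,000/well, rested 5 h at 37C, 0% CO2, then given compounds plus 0.5 nM R1881 (final) for 16 hr. Luciferase read with ONE-Glo after 30 min at room temperature.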

[5] = molecular target: Estrogen receptor (Homo sapiens) (UniProt P03372); assay: qHTS assay to identify small molecule antagonists of the estrogen receptor alpha (ER-alpha) signaling pathway using the BG1 cell line in the presence of 0.1 nM 17-beta-estradiol (AID 1259244); further: nearly all actives have a fitted effect of over 50% in size
In short: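 VM7Luc4E2 cells (endogenous full-length ER-alpha, 4×ERE-luciferase), kept 5 days in phenol red-free, charcoal-stripped FBS medium; 4,000 cells/well. Compounds added with 0.1 nM (final) 17beta-estradiol, 22 hr at 37C; luminescence read with ONE-Glo after 30 min.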

[6] = qHTS assay to identify small molecule HDAC inhibitors (AID 1259364); further: top concentration of the series differs between compounds; nearly all actives have a fitted effect of over 45% in size
In short: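 Wild-type HCT-116 cells, plated overnight at 37 C, exposed to compounds 2 hr at 37 C; luminogenic HDAC-Glo substrate then added 30 min at room temperature. Luminescence reports relative endogenous class I/II HDAC activity.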

[7] = qHTS assay to identify small molecule agonists of the sonic hedgehog signaling (Shh) pathway - cell viability counter screen (AID 1259366); further: nearly all actives have a fitted effect of over 50% in size
In short: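 Cytotoxicity counter screen run in the same wells as the Shh reporter assay. NIH/3T3 cells carrying a Gli1 response element–driven luciferase were treated with DMSO-dissolved compounds for 24hr, and live-cell protease activity was measured with CellTiter-Fluor.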

[8] = qHTS assay to identify small molecule antagonists of the sonic hedgehog signaling (Shh) pathway - cell viability counter screen (AID 1259367); further: nearly all actives have a fitted effect of over 55% in size
In short: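 After a 4 hr settling period, 3T3 Gli1-Luc cells were treated with DMSO-dissolved chemicals and conditioned medium, kept 24 hr at 37C in 5% CO2, and assayed for viability by CellTiter-Fluor fluorescence following 1 hr reagent incubation.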

[9] = qHTS assay to identify small molecule agonists of the sonic hedgehog signaling (Shh) pathway (AID 1259368; calls by dose curve;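 further: NIH/3T3-derived 3T3Gli1-Luc cells carrying a stable Gli1-driven firefly luciferase reporter; series mostly up to about 92 µM; nearly all actives have a fitted effect of over 15% in size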)
In short: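 NIH/3T3-derived 3T3Gli1-Luc cells with stably integrated Gli1-driven firefly luciferase, 2,000 cells/well, compounds added after 4 hr. Incubated 24 hr at 37C, 5% CO2; luminescence read after 30 min with luciferase reagent at room temperature.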

[10] = qHTS assay to identify small molecule antagonists of the sonic hedgehog signaling (Shh) pathway (AID 1259369; calls by dose curve; further: nearly all actives have a fitted effect of over 45% in size)
In short: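 NIH/3T3-derived Gli1-Luc reporter cells plated 4 h, dosed with compound, then stimulated with conditioned medium for 24 h at 37 C. Firefly luciferase luminescence read after 30 min with detection reagent at room temperature.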

[11] = molecular target: Estrogen receptor beta (Homo sapiens) (UniProt Q92731); assay: qHTS assay to identify small molecule agonists of the estrogen receptor beta (ER-beta) signaling pathway (AID 1259377; active means well fitted activation curve with a large enough effect in the signal ratio in the repeat runs, not every such curve was filed as active; the % refers to the signal ratio)
In short: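 HEK293T ER-beta-UAS-bla; 2% charcoal-stripped FBS; cells pre-incubated 6 hr, compound 16 hr, 37C/5% CO2; LiveBLAzer B/G FRET substrate 2 h RT; fluorescence intensity read.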

[12] = molecular target: Estrogen receptor beta (Homo sapiens) (UniProt Q92731); assay: qHTS assay to identify small molecule antagonists of the estrogen receptor beta (ER-beta) signaling pathway (AID 1259378; active means well fitted inhibition curve with a large enough effect in the signal ratio in the repeat runs, not every such curve was filed as active; the % refers to the signal ratio)
In short: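 ER-beta-UAS-bla HEK293T (GripTite) cells in 2% charcoal-stripped FBS medium were preincubated 6 hr at 37C, dosed with compound, then stimulated with 1 nM E2 (final) for 16 hr; beta-lactamase reporter read by B/G FRET fluorescence after 2 hr substrate loading.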

[13] = qHTS assay to identify small molecule agonists of the androgen receptor (AR) signaling pathway in the presence of an antagonist - cell viability counter screen (AID 1259379);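 further: MDA-kb2 human breast cancer cells carrying an MMTV luciferase reporter; series mostly up to about 92 µM; nearly all actives have a fitted effect of over 25% in size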
In short: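 MDA-kb2 cells (MMTV-luciferase, AR/GR), 3,000/well, 5 h attachment, then 3.0 µM nilutamide (final) and compounds at 15 concentrations. Viability by CellTiter-Fluor fluorescence after 16 h at 37 °C, 0% CO2, in the reporter wells.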

[14] = qHTS assay to identify small molecule agonists of the estrogen receptor beta (ER-beta) signaling pathway - cell viability counter screen (AID 1259380); further: nearly all actives have a fitted effect of over 30% in size
In short: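 ER-beta-UAS-bla HEK293T cells in medium with 2% charcoal-stripped FBS, pre-incubated 6 hr, then treated 16 hr at 37C. Cytotoxicity read in the same wells by CellTiter-Glo luminescence after 30 min at room temperature.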

[15] = molecular target: Androgen receptor (Homo sapiens) (UniProt P10275); assay: qHTS assay to identify small molecule agonists of the androgen receptor (AR) signaling pathway in the presence of an antagonist (AID 1259381; calls by dose curve; further: nearly all actives have a fitted effect of over 15% in size)
In short: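 MDA-kb2 cells carrying MMTV-luciferase (AR/GR responsive), 3,000 cells/well, co-treated with 3.0 uM nilutamide final. Compounds at 15 concentrations, 16 hr at 37C without CO2. Luciferase luminescence read after 30 min with ONE-Glo.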

[16] = qHTS assay to identify small molecule antagonists of the estrogen receptor beta (ER-beta) signaling pathway - cell viability counter screen (AID 1259382); further: series mostly up to about 92 µM; nearly all actives have a fitted effect of over 55% in size
In short: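 ER-beta-UAS-bla HEK293T cells in 2% charcoal-stripped FBS medium, treated with compound plus 1 nM 17-beta-estradiol for 16 h at 37C. Viability read by CellTiter-Glo luminescence after 30 min at room temperature in the same wells.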

[17] = molecular target: Estrogen receptor (Homo sapiens) (UniProt P03372); assay: qHTS assay to identify small molecule agonists of the estrogen receptor alpha (ER-alpha) signaling pathway in the presence of an antagonist (AID 1259383; calls by dose curve; further: top concentration of the series differs between compounds; nearly all actives have a fitted effect of over 15% in size)
In short: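 VM7Luc4E2 cells express endogenous full-length ER-alpha with an ERE-luciferase reporter and were hormone-deprived for 5 days. Compounds at 15 concentrations were added with 10.0nM ICI-182,780 for 22hr at 37C. Luminescence was read with ONE-Glo.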

[18] = qHTS assay to identify small molecule agonists or antagonists of the thyroid stimulating hormone receptor (TSHR) signaling pathway - wild type cell line counter screen (AID 1259384; calls by dose curve)
In short: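 Wild-type HEK293 cells were plated 18 h at 37 C/5% CO2, pin-dosed with compound plus Ro20-1724 medium, held 30 min at room temperature, then given cAMP-d2 and anti-cAMP-cryptate; fluorescence was read after 1 h. Fifteen concentrations, triplicate.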

[19] = qHTS assay to identify small molecule HDAC inhibitors - cell viability counter screen (AID 1259365); further: series mostly up to about 92 µM; nearly all actives have a fitted effect of over 50% in size
In short: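 Luminescence from CellTiter-Glo, developed 30min at room temperature, reports viability of wild-type HCT-116 cells treated 2hr with compounds at 37 C and 5% CO2 after overnight plating.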

[20] = qHTS assay to identify small molecule phospholipidosis (PLD) inducers (AID 1259344; active means well fitted curve in the direction sought with a large enough effect; an effect the other way counts as inactive or inconclusive)
In short: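 HepG2 cells grown on collagen I take up LipidTOX Red while exposed to compound for 24 h; after fixation they are imaged at 20x and pit metrics are extracted.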
On the % scale 0 is the no-effect control and ±100 the full control effect.

Estrogen receptor beta (Homo sapiens), sequence (Q92731 whole entry, looked up): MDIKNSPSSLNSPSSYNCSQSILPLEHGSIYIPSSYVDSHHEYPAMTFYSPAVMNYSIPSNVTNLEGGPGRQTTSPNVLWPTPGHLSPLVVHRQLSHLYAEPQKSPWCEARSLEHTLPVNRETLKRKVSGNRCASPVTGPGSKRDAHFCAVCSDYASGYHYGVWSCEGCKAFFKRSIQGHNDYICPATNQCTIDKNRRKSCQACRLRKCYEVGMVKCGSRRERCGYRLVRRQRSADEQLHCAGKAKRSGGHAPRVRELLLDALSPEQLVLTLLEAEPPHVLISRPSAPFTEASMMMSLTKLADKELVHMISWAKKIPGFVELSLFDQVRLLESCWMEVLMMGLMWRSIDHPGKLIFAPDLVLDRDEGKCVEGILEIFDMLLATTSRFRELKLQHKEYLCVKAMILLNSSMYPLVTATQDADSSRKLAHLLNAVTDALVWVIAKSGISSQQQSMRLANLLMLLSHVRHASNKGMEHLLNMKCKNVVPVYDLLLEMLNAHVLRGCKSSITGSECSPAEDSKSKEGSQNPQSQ
Estrogen receptor (Homo sapiens), sequence (P03372 whole entry, looked up): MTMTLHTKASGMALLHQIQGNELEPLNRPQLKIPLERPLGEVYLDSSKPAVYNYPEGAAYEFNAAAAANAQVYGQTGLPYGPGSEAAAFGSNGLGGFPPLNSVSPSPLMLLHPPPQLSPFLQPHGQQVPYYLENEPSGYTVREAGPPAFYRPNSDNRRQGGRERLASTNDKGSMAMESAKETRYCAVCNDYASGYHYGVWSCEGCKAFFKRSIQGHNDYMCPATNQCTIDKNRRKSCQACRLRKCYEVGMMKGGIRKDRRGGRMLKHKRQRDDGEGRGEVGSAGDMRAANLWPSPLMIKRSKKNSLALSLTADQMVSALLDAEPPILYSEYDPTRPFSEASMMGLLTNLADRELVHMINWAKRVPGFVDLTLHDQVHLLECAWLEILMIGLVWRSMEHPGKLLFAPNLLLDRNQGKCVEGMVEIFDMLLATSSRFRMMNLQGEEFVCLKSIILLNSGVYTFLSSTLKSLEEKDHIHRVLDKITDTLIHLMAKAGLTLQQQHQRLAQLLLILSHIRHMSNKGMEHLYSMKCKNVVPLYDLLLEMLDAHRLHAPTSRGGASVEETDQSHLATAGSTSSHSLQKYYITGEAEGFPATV
Androgen receptor (Homo sapiens), sequence (P10275 whole entry, looked up): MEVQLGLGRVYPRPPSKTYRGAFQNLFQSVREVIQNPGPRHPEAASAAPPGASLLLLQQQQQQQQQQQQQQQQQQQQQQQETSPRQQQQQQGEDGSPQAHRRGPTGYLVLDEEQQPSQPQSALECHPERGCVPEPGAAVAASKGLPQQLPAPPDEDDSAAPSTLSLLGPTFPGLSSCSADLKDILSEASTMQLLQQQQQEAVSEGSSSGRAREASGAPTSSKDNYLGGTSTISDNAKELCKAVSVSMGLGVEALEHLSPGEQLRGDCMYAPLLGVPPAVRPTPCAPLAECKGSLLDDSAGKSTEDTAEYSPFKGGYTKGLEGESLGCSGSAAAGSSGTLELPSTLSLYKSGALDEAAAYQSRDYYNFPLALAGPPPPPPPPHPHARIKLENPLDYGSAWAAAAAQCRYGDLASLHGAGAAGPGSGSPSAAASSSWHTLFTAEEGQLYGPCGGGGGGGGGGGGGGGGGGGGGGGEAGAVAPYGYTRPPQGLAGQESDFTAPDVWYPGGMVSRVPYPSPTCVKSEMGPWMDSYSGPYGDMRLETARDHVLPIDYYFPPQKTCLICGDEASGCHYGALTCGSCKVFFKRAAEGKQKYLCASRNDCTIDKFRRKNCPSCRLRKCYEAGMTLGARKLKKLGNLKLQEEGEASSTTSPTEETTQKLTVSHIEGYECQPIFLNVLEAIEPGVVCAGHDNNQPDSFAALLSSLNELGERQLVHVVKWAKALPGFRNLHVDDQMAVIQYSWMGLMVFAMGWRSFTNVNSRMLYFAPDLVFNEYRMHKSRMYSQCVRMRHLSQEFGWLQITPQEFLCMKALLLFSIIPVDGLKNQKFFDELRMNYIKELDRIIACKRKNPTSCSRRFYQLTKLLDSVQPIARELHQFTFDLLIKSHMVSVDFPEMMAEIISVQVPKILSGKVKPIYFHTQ

O=C1CC2(CCCC2)CC(=O)N1
inactive: Potency [1] | outcome [2] | outcome [3] | Potency [4] | outcome [5] | Potency [6] | Potency [7] | outcome [8] | Potency [9] | Potency [10] | outcome [11] | Potency [12] | Potency [13] | Potency [14] | Potency [15] | Potency [16] | Potency [17] | outcome [18]

COc1cc(CCC(C)=O)ccc1O
inactive: Potency [1] | outcome [2] | outcome [3] | Potency [4] | Potency [6] | outcome [19] | Potency [7] | outcome [8] | Potency [9] | Potency [10] | Potency [12] | Potency [13] | Potency [14] | Potency [15] | Potency [16] | outcome [18]

CC(C)CCCC(C)NCCC(C)C (stereo not given)
inactive: Potency [1] | outcome [2] | outcome [3] | Potency [4] | outcome [5] | Potency [6] | outcome [19] | Potency [7] | outcome [8] | Potency [9] | Potency [12] | Potency [13] | Potency [14] | Potency [15] | Potency [16] | Potency [17] | outcome [18]

NCC[C@H](O)C(=O)N[C@@H]1C[C@H](N)[C@@H](O[C@H]2O[C@H](CN)[C@@H](O)[C@H](O)[C@H]2O)[C@H](O)[C@H]1O[C@H]1O[C@H](CO)[C@@H](O)[C@H](N)[C@H]1O
inactive: cytotoxicity increase [1] -0.472% [at 0.29 µM] | activity change, negative = cytotoxicity [2] 7.28% [at 0.349 µM] | viability change, negative = cytotoxic [3] 0.273% [at 0.349 µM] | activity, negative = inhibition [4] 0.695% [at 0.349 µM] | activity change, negative = inhibition [5] 9.86% [at 0.349 µM] | Potency [20] | activity change, negative = inhibition [6] 5.91% [at 0.349 µM] | activity change, negative = cytotoxicity [19] 1.82% [at 0.349 µM] | viability change, negative = cytotoxic [7] 2.12% [at 0.349 µM] | viability change, negative = cytotoxic [8] 1.11% [at 0.349 µM] | activity change [9] 0.203% [at 0.349 µM, hits give high values] | activity change, negative = inhibition [10] 22.5% [at 0.349 µM] | activation [11] 0.597% [at 0.348 µM] | activity change, negative = cytotoxicity [13] 1.61% [at 0.35 µM] | activity change, negative = cytotoxicity [14] 1.09% [at 0.349 µM] | activation [15] 0.148% [at 0.349 µM] | activity change, negative = cytotoxicity [16] 1.11% [at 0.349 µM] | activation [17] 1.1% [at 0.349 µM] | cAMP activity change [18] -0.997% [at 0.349 µM]

NC(N)=NS(=O)(=O)c1ccc(N)cc1
inactive: Potency [1] | outcome [2] | outcome [3] | Potency [4] | outcome [5] | Potency [20] | Potency [6] | outcome [19] | Potency [7] | outcome [8] | Potency [9] | Potency [10] | outcome [11] | Potency [12] | Potency [13] | Potency [14] | Potency [15] | Potency [16] | Potency [17] | outcome [18]
